Screens as filed in PubChem BioAssay.
SMN2 splice enh: qHTS Assay for Enhancers of SMN2 Splice Variant Expression; Potency, µM (doses to about 46.1 µM), inactives show top-dose activity change, positive = activation, actives largely listed as activators; actives 2.8% (n = 210,000); AID 1458, 2008; HEK293 SMN2-luciferase splicing reporter, luminescence, 30-36 h; also: % of control where 0% means no effect; nearly all actives have a fitted effect of over 55% in size
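qHTS luciferase splicing reporter: luminescence rises when SMN2 exon 7 is included in transfected HEK293 cells. Compound exposure lasted 30-36 h at 37C, with 4.5 mM final sodium butyrate as control, followed by a ONE-Glo read.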
FLuc modulator: qHTS profiling assay for firefly luciferase inhibitor/activator using purifed enzyme and Km concentrations of substrates (counterscreen for miR-21 project); actives 6.9% (n = 360,000); purified FLuc, Km substrates, luminescence inhibition; Potency, µM (doses to about 57.5 µM), for inactives: at the top dose activity change, negative = inhibition, actives largely listed as inhibitors; AID 588342, 2011;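 also: plate controls were vehicle for no effect and reference inhibitor for full effect; nearly all actives have a fitted effect of over 55% in size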
Target sequence (P08659 whole entry, looked up): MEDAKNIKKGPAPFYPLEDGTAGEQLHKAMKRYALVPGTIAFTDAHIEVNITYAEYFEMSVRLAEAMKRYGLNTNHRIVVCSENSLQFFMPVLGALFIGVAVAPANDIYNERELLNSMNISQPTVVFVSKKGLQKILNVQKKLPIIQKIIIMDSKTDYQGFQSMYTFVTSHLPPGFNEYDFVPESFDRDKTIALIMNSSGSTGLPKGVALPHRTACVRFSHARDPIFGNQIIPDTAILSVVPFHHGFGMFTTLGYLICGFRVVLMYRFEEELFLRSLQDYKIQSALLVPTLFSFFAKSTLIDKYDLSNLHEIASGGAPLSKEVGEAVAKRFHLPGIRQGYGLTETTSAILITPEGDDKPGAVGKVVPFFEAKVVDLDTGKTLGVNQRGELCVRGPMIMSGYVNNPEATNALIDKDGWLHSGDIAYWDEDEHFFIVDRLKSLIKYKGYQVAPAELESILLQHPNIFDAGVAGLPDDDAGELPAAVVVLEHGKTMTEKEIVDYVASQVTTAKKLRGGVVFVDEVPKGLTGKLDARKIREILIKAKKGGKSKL
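Purified P. pyralis luciferase (10nM final) with 10uM D-luciferin and 10uM ATP (Km levels) in 50mM Tris acetate pH 7.5, 10mM Mg acetate, 0.01% Tween-20, 0.05% BSA; qHTS 6-point titration, ~60 µM downward; luminescence read.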
ELG1 genotoxic: qHTS screen for small molecules that induce genotoxicity in human embryonic kidney (HEK293T) cells expressing luciferase-tagged ELG1. HEK293T ELG1-luciferase reporter, luminescence, 16 h. Potency, µM (doses to about 46 µM), inactives show top-dose activity change, positive = activation, actives largely listed as activators. actives 1.3% (n = 330,000); also: % of control where 0% means no effect; nearly all actives have a fitted effect of over 60% in size
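Quantitative HTS format in 1536-well plates. HEK293T ELG1-luciferase reporter cells receive test compound and are incubated 16 hr at 37 °C, 5% CO2; ONE-Glo added, 30 min room temperature, then luminescence read.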
NPC1 prom act: qHTS Assay for NPC1 Promoter Activators; Huh7 NPC1 promoter luciferase reporter, 24 h; Potency, µM (doses to about 9.22 µM), for the others: top-dose activation, actives largely listed as activators; actives 2.4% (n = 320,000); AID 485313, 2010; also: % of control where 0% means no effect; nearly all actives have a fitted effect of over 60% in size
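Huh7 reporter cells (NPC1 promoter driving luciferase) are dosed with compound for 24 h at 37 °C, 5% CO2; luciferase detection reagent is then added and luminescence measured after 10 min at ambient temperature.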
Rab9 prom act: qHTS Assay for Rab9 Promoter Activators | actives 2.8% (n = 320,000) | Huh7 Rab9 promoter-luciferase reporter, luminescence, 24 h | Potency, µM (titrated, usually from 9.22 µM), inactives show at the top dose activation, negative = inhibition, most hits filed as activators; also: % of control where 0% means no effect; nearly all actives have a fitted effect of over 60% in size
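Luminescence from Amplite-detected luciferase (10 minutes, ambient) reports Rab9 promoter activation. Before that, stable Rab9-luciferase Huh7 cells (1500/well, reduced-serum OP-MEM I plus 10% FBS) were exposed to compound for 24 hours at 37C.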
Starred values were filed as active, the others as inactive; ? = inconclusive; . = no result given; [ ] = remark or other dose. Sampled rows, rich in hits. Any-hit rate of the full collection: about 7.4%. Calls follow the shape of the dose curve; as a rule, active = well fitted curve in the direction sought with a large enough effect; inconclusive = small, poorly fitted or top-dose-only effect, or another doubt; inactive = no such curve, though single readings can be large; an effect the other way counts as inactive or inconclusive. Potency is read from the fitted curve at half-maximal effect.

SMILES	SMN2 splice enh	FLuc modulator	ELG1 genotoxic	NPC1 prom act	Rab9 prom act
COc1ccc2c(c1)O[C@@H](c1ccc3c(c1)OCO3)[C@H](OC(=O)N[C@H]1CCCc3ccccc31)C2=O	-4%	.	.	.	.
O=C(Nc1ccc(F)cc1)Nc1csc2ccccc12	.	24µM*	-6%	24%	21%
COc1ccccc1CNc1ccc(-c2nc(-c3ccncc3)no2)cc1[N+](=O)[O-]	.	-6%	.	.	.
O=C(O)c1ccccc1Nc1ccc([N+](=O)[O-])cc1	7.1µM*	?	-2%	19%	?
O=C(CSC(=S)N1CCSCC1)c1ccccc1	13µM*	4.3µM*	?	1.3µM*	1.3µM*
COC(=O)[C@H](COC(C)(C)C)NC(=O)O[C@@H]1C(=O)c2cc(OC)ccc2O[C@H]1c1cccc(OC)c1	9%	.	.	.	.
CN1C(=O)/C(=N/OC(=O)c2ccccc2)c2ccccc21	-8%	7.6µM*	0%	-5%	-3%
O=C(N/N=C/c1ccc(C(F)(F)F)cc1)c1ccc(O)cc1	6%	11µM*	13%	16%	11%
O=C(Cc1ccccc1F)Nc1nc(-c2cccs2)cs1	-13%	11µM*	?	?	?
COc1ccccc1CNCC(=O)Nc1ccc(N2CCOCC2)cc1	?	0%	1%	-4%	-14%
CCn1nc(C(=O)OCC(=O)c2ccc3c(c2)OCCO3)c2ccccc2c1=O	-7%	2.4µM*	-1%	0%	-6%
CCc1ccc(NC(=O)C(Cc2ccccc2)NS(=O)(=O)c2ccc3c(c2)c(=O)n(C)c(=O)n3C)cc1 (stereo not drawn)	2%	-10%	.	.	.
COc1ccc(Nc2oc(-c3ccccc3)nc2C#N)cc1	?	?	?	1.8µM*	1.6µM*
COc1ccc(-c2ccc(-c3nnc(-c4ccncc4)o3)cc2)cc1	-23%	?	4%	20%	20%
O=C(Nc1nc(COc2ccccc2)cs1)C1CCC1	13%	12µM*	?	?	?
COc1ccc(Oc2ncc3ncc(=O)n(C[C@H]4CCCO4)c3n2)cc1	-12%	.	.	.	.
CN(C)c1ccc(/C=N/NC(=O)c2cc(-c3ccc4c(c3)OCO4)n[nH]2)cc1	.	12µM*	4%	?	-6%
Cc1cc(=O)[nH]c(N/N=C/c2ccc(N(C)C)cc2)n1	.	?	9%	8%	0%
CC(C)=CC(=O)Nc1nnc(-c2ccccc2)s1	11µM*	?	2.9µM*	2.2µM*	1.4µM*
COc1ccc(-c2csc(-c3ccc(O)cc3)n2)cc1	.	9.5µM*	?	-21%	2%
Cc1ccccc1N1CCN(C2=NC(=O)/C(=C\c3cccs3)S2)CC1	?	9.5µM*	1%	-1%	11%
Cc1ccc(NC(=O)c2cccc3ccccc23)cc1	.	15µM*	18%	?	?
O=C(Nc1cccc(NC(=O)c2ccco2)c1)c1ccc2c(c1)OCCO2	20%	9.5µM*	0%	4%	13%
CCOC(=O)c1c(C)oc2nc(C)nc(NCCCN3CCN(c4ccc(F)cc4)CC3)c12	.	-7%	.	.	.
O=c1oc2ccccc2n1CCCOc1ccccc1Cl	20µM*	12µM*	.	.	.
SMILES	SMN2 splice enh	FLuc modulator	ELG1 genotoxic	NPC1 prom act	Rab9 prom act
CCOc1ccccc1NC(=O)CSc1cn(CC(=O)N2CCCCCC2)c2ccccc12	.	-19%	.	.	.
CN(C)c1ccc(/C=C/c2nc(-c3ccccc3O)n(-c3ccccc3)n2)cc1	-14%	-9%	.	.	.
COc1ccccc1Nc1cc(C(=O)NCc2cccs2)c2ccccc2n1	-42%	9.5µM*	.	.	.
COc1ccccc1/C=C/C=N/n1c(-c2cc(C)[nH]n2)n[nH]c1=S	0%	21µM*	3%	-1%	1%
O=S(=O)(Nc1cccc(-c2cn3ccsc3n2)c1)c1ccc(F)cc1	-24%	?	?	-2%	6%
Cc1ccc(-n2ncc(C(=O)NCc3ccco3)c2C2CCN(C(=O)OC(C)(C)C)CC2)c(C)c1	.	3%	.	.	.
CCN(CC)CCOC(=O)c1ccc(NC(=O)c2cc3c(s2)-c2ccccc2OC3)cc1	-1%	-11%	.	.	.
COc1cc(C(=O)Nc2ccc(OCc3cc(=O)n4cccc(C)c4n3)cc2)cc(OC)c1OC	.	-2%	.	.	.
CCC(C)n1c(=O)c2sccc2n2c(CCCC(=O)NCc3ccccc3Cl)nnc12 (stereo not drawn)	.	-2%	.	.	.
CCCCCNC(=O)c1ccc2c(=O)[nH]c3c(C(=O)NCC4CCCO4)sc(=S)n3c2c1 (stereo not drawn)	20%	?	-12%	-1%	-2%
CCOC(=O)c1ccc(N/C=C/C(=O)c2ccco2)cc1	14µM*	1.3µM*	0.73µM*	1.6µM*	1.3µM*
COc1cccc(Cn2c(=O)c(-c3cccc(Cl)c3)nc3cncnc32)c1	-20%	.	.	.	.
CC1(c2ccc3noc(-c4ccc(F)cc4)c3c2)OCCO1	-72%	?	-1%	1%	-2%
O=C(Nc1cccc(-c2cc3ccccc3oc2=O)c1)c1ccc(Br)o1	25%	-16%	-2%	0%	-3%
Cc1ccc(/C=N/NC(=O)c2ccco2)cc1	.	3.8µM*	?	1.8µM*	1.4µM*
COc1ccc(C(=O)Nn2c(SCC(=O)c3ccc(Cl)cc3)nc3ccccc3c2=O)cc1	-88%	4.8µM*	?	0.45µM*	0.5µM*
Cn1c2ccc(F)cc2c2nnc(SCC(=O)Nc3cccc(O)c3)nc21	.	9.5µM*	12%	4%	1%
COc1ccccc1/C=C/c1nc(C#N)c(NC2CCCCC2)o1	3%	?	.	.	.
Cc1ccc(Nc2nc(N)nc(CC#N)n2)cc1	18µM*	11µM*	18µM*	?	?
CCN(CC)S(=O)(=O)c1cc(C(=O)Nc2ccc(Cl)cn2)ccc1C	1.6µM*	2.4µM*	1.8µM*	1.8µM*	1.6µM*
Cc1ncc(CO)c(/C=N/NC(=S)Nc2ccc(C(C)C)cc2)c1O	.	13µM*	-2%	-7%	1%
Cc1cc(N2CCOCC2)nc2ccc(NC(=O)C3CCC(C)CC3)cc12 (stereo not drawn)	-16%	1%	-2%	-7%	5%
Cc1ccc(/C=c2/sc3nnc(-c4ccccc4Cl)n3c2=O)o1	13%	15µM*	-3%	1%	0%
CCCCN(CCCC)C(=O)c1cc2c(=O)n3ccccc3nc2s1	-2%	3%	.	.	.
CCC(=O)Nc1ccc(S(=O)(=O)NCc2cccn2Cc2cccc(C)c2)cc1	.	-10%	.	.	.
Cc1ccccc1CSc1ccc(-c2ccc3c(c2)OCO3)nn1	.	7.6µM*	?	24%	?
COc1cccc(/C=N/Nc2ncccc2[N+](=O)[O-])c1OC	.	0.3µM*	0.29µM*	?	-5%
O=C(CNc1ccccc1F)N/N=C/C1CC=CCC1 (stereo not drawn)	1%	-11%	2%	-2%	-3%
Cc1sc(-n2cccc2)c(C(C)NC(=O)Nc2ccccc2Cl)c1C (stereo not drawn)	-21%	6%	.	.	.
